Assay outcomes (PubChem BioAssay)
Hits are enriched below; roughly 3.5% of the tested compounds scored in any of these assays.
IkB sig inh = IkB Signaling; ABC-DLBCL IkBa-CBG/CBR dual luciferase ratio, 4 h; response scale: scaled: untreated 0%, proteasome inhibitor 100%; Potency, µM (series often up to 57.1 µM), inactives show at the top dose IkBa stabilization activation; actives 0.04% (n = 110,000); AID 445, 2006; active = well fitted curve in the direction sought with a large enough effect in the signal ratio, not every such curve was filed as active; inconclusive = small, poorly fitted or top-dose-only effect, or a change in a side signal; the % refers to the signal ratio;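 note: the direction sought is a rising ratio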
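In this assay, an IκBα–CBG68 fusion accumulates when IKK-driven degradation is blocked; native CBR normalizes for cell number. OCI-Ly3 cells were treated 4 h with compound and doxycycline, then green and red light read after Chroma-Glo addition.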
HEK293 cAMP ctrl = qHTS Assay for Agonists of the Thyroid Stimulating Hormone Receptor: Activators of Intracellular cAMP Concentrations in Parental HEK 293; parental HEK293 CNG cAMP sensor, membrane potential fluorescence; Potency, µM (highest dose often 57.1 µM), for the others: at the top dose activation, most hits filed as activators; actives 2.5% (n = 73,000); AID 938, 2007; active = well fitted activation curve with a large enough effect; inconclusive = small, poorly fitted or top-dose-only effect; inactive = no such curve, though single readings can be large or run the other way; note: % of control where 0% means no effect; nearly all actives have a fitted effect of over 55% in size
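Parental HEK 293 cells stably expressing a cAMP-gated CNG channel were loaded with membrane potential dye containing 100 uM RO 20-1724 for 60 min. Compound added for 30 min; depolarization read as fluorescence intensity at 590 nm.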
Hsp90 Hop PPI = qHTS Assay for Disrupters of an Hsp90 Co-Chaperone Interaction; Hsp90 C-terminal peptide / TPR2A (Hop) interaction, human; AlphaScreen TPR2A-His6 binding biotin-Hsp90 C-terminal peptide; Potency, µM (doses to about 57 µM), for inactives: top-dose activity change, negative = inhibition; actives 0.44% (n = 71,000); AID 595, 2007; active = well fitted curve in either direction with a large enough effect; inconclusive = small, poorly fitted or top-dose-only effect, or another doubt; note: % is set by controls: 0 for no effect and ±100 for the full control effect
CRE Fsk mod = Cell signaling CRE-BLA (Fsk stim) | actives 2.5% (n = 71,000) | CHO CRE-bla reporter (cAMP response element driving beta-lactamase), forskolin EC10, beta-lactamase ratio | Potency, µM (top dose mostly 38.2 µM), without a hit: top-dose activity change, negative = inhibition, usual class: activators | AID 662, 2007; active = well fitted activation curve with a large enough effect in the signal ratio, with a control signal flat, not every such curve was filed as active; inconclusive = small, poorly fitted or top-dose-only effect, or effect the other way, or a change in a side signal; the % refers to the signal ratio; note: % of control where 0% means no effect
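Forskolin analogue NKH 477 at EC10 stimulated CRE-driven beta-lactamase in CHO cells alongside compound dilution series. Beta-lactamase was measured with CCF4, excitation 405 nm, emission ratio 460/530 nm.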
TSHR ag = qHTS Assay for Agonists of the Thyroid Stimulating Hormone Receptor; Thyrotropin receptor (Homo sapiens), P16473; HEK293-CNG-TSHR cells (CNG channel as cAMP sensor), membrane potential dye, cAMP; Potency, µM (top dose mostly 57.1 µM), inactives show at the top dose activation, most hits filed as activators; actives 0.48% (n = 73,000); AID 926, 2007; active = well fitted activation curve with a large enough effect in the main read-out, with a control signal flat, not every such curve was filed as active; inconclusive = small, poorly fitted or top-dose-only effect, or a change in a side signal; inactive = no such curve, though single readings can be large or run the other way; % of control where 0% means no effect;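 note: the control signal comes from parental cells without the receptor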
Target sequence (P16473 whole entry, looked up): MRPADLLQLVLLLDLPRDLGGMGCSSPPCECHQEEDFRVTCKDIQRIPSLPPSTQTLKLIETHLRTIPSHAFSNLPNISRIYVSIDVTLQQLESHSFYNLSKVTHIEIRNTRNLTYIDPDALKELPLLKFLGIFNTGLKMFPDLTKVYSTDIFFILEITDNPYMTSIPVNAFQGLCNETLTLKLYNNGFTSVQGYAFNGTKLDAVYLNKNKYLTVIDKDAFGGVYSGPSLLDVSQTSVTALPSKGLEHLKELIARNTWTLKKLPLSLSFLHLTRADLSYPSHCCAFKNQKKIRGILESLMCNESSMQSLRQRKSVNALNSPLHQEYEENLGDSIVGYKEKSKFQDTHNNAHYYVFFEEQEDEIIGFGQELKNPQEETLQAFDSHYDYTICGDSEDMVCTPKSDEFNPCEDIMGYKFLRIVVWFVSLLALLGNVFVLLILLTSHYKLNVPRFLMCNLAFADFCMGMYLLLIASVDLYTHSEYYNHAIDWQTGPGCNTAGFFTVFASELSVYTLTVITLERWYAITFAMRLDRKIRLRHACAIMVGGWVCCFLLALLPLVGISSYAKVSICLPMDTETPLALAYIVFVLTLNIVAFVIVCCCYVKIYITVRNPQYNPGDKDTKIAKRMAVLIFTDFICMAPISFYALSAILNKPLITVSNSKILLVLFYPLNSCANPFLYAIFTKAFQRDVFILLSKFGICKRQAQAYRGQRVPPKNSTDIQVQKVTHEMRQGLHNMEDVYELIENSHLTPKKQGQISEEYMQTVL
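cAMP rise detected as CNG-channel membrane depolarization by fluorescent dye (emission 590 nm), 30 min after compound, following 60 min dye loading containing 100 uM RO 20-1724 at room temperature. Cells: TSHR/CNG HEK 293, with parental CNG HEK 293 as control.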
Active calls of the source: *; ? = inconclusive; / = no result shown; ! = not confirmed by another sample; [ ] = another dose, or the depositor's remark. Potency is the fitted concentration of half-maximal effect.

SMILES | IkB sig inh | HEK293 cAMP ctrl | Hsp90 Hop PPI | CRE Fsk mod | TSHR ag
CCN1C(=O)[C@H]2[C@H]3[C@H](O)[C@H](O)C/C(=N/OC/C=C(\C)CCC=C(C)C)[C@@H]3CC[C@@H]2C1=O | / | -2%[11.4 µM] | / | / | -5%[11.4 µM]
CCOC(=O)c1ccc(N2C(=O)CC(SCC(N)C(=O)OCC)C2=O)cc1 (stereo not drawn) | 0% | 3.2µM* | -4% | -10% | ?
CCOC(=O)c1sc(N)c(C(=O)Nc2ccc(C)cc2C)c1C | / | -11% | / | / | -11%
O=C(NCCN1CCN(C(=O)NC2CCCCC2)CC1)NC1CCCCC1 | 0% | 16% | -4% | ? | -3%
C=CCNc1nc2c(c(=O)n(C)c(=O)n2C)n1Cc1ccc(F)cc1 | 7% | 25µM* | 0% | -4% | ?
COC(=O)C1(C)C=C2C(=C(c3ccccc3)C(=O)C2C)CN1 (stereo not drawn) | / | 8% | -3% | -10% | 2%
COc1ccc(Cl)cc1NC(=O)NC(C)c1ccncc1 (stereo not drawn) | 1% | 25% | 0% | -10% | 23%
CCOc1ccc(OCC)c(NC(=O)CSc2nc3c(c(=O)n(C)c(=O)n3C)n2C)c1 | ? | 4% | -3% | 3% | -4%
Cc1ccc2cc(C#N)c(NCCNC(=O)C3CCC3)nc2c1C | 0% | 28% | 0% | ? | /
Nn1c(SCC(=O)NC2CCCc3ccccc32)nnc1-c1cccs1 (stereo not drawn) | 2% | 0.2µM* | -1% | ? | ?
CN(Cc1ccco1)c1nc(-c2cccnc2)nc2ccccc12 | -1%[11.4 µM] | 25µM* | -5% | 2.5µM* | ?
COCCn1c(SCC(=O)N2CCC(C)CC2)nc2ccccc2c1=O | 1% | 20µM* | 0% | 5% | ?
CC(=O)OC[C@@H]1O[C@@H](O/N=C2/C[C@@H](O)[C@@H](O)[C@@H]3[C@@H]4C(=O)N([C@@H](C)c5ccccc5)C(=O)[C@H]4CC[C@@H]23)[C@H](OC(C)=O)[C@H](OC(C)=O)[C@@H]1OC(C)=O | / | -4%[11.4 µM] | / | / | 22%[11.4 µM]
COc1ccc(-n2c(SCC(=O)Nc3ccc4c(c3)OCO4)nc3ccccc3c2=O)cc1 | -2% | 21% | -9% | -2% | 12%
Cc1cccc(CNc2ncnc3ccc(-c4ccoc4)cc23)c1 | -4%[11.4 µM] | 32µM* | -3% | ? | ?
COc1cccc(CNC(=O)CC(c2ccc(F)cc2)N2Cc3ccccc3C2=O)c1 (stereo not drawn) | 1% | / | / | / | /
O=C(O)c1cc(-c2ccccc2)nc2ccccc12 | 4% | -4% | 0% | -7% | 3%
CCn1cc(C(=O)NCc2cccnc2)c2cc(OC)c(OC)cc2c1=O | -2% | 3% | 0% | 5µM* | 12%
Nc1ncnc2c1ncn2[C@@H]1O[C@@H](COP(=O)(O)OP(=O)(O)OP(=O)(O)OP(=O)(O)OC[C@@H]2O[C@@H](n3cnc4c(N)ncnc43)[C@@H](O)[C@H]2O)[C@H](O)[C@@H]1O | 1% | 3% | -10% | 2% | 22%
Cc1cccc(NC(=O)Cn2nnc(C(=O)NCc3cccs3)c2N)c1 | -1% | / | / | / | /
CC1CCC2C(=O)OC(CN=[N+]=[N-])CN2C1c1ccc(Br)cc1 (stereo not drawn) | / | 5µM*! | / | / | ?
CCN1C(=O)C(Cc2nc3ccccc3c(=O)n2-c2cccc(C)c2)c2ccccc21 (stereo not drawn) | -2% | / | / | / | /
COc1cccc(CNC(=O)c2sc3nc4n(c(=O)c3c2C)CCC4)c1 | -1% | / | / | / | /
COc1ccc(-n2c(=O)c(C)nc3cnc(Nc4cccc(OC)c4)nc32)cc1 | -7%[11.4 µM] | ? | 3% | ? | ?
COc1cc(C2C(C#N)=C(N)Oc3cc(N(C)C)ccc32)cc2c1OCO2 (stereo not drawn) | ? | 9% | -10% | 1.3µM* | 10%[11.4 µM]
SMILES | IkB sig inh | HEK293 cAMP ctrl | Hsp90 Hop PPI | CRE Fsk mod | TSHR ag
Cc1ccc2[nH]c(=O)c3cc(C(=O)N(C)Cc4ccco4)sc3c2c1 | ? | 23% | ? | 10µM* | 5%
CC1=C(C(=O)Nc2ccccc2)C(c2ccc3c(c2)OCO3)C2=C(CCCC2=O)N1 (stereo not drawn) | 1% | 16µM* | 0% | 7% | ?
CC(C)C(OC(=O)c1cc2sccc2n1C)C(=O)NCC1CCCO1 (stereo not drawn) | 7% | 2µM* | -2% | -15% | ?
O=S(=O)(C[C@H](O)C(Cl)(Cl)Cl)NNc1ccccc1 | 4%[11.4 µM] | 3%[11.4 µM] | -5%[11 µM] | -9%[7.6 µM] | 4%[11.4 µM]
Cc1ccc(OCc2nnc(SCc3nc4ccccc4[nH]3)n2Cc2ccco2)cc1 | ? | 32µM* | -12% | ? | ?
Cc1nc(-c2cnn(-c3ccccc3)c2)c2cc(C)oc2n1 | -2% | 10% | 3% | 4µM* | 8%
O=C(O)CC[P+](c1ccccc1)(c1ccccc1)c1ccccc1 | 0%[11.4 µM] | 3.2µM* | 2%[11 µM] | ? | ?
Cc1cc(C)n(-c2nc3ccccc3nc2N2CCCCCC2)n1 | ? | 20µM* | ? | ? | ?
CCN1CCN(Cc2c(O)c(Cl)cc3c(C)cc(=O)oc23)CC1 | 3% | 5%[11.4 µM] | -6%[11 µM] | 4µM* | 2%[11.4 µM]
c1ccc(Cn2c(-c3ccco3)nc3nc4ccccc4nc32)cc1 | 0% | 19% | 8% | 13µM* | 8%
O=c1ccc2c(OCCCCc3ccccc3)c3ccoc3cc2o1 | -7% | 25µM* | ? | ? | ?
CC(C)CCSc1nc2c(c(=O)[nH]c(=O)n2C)n1CCc1ccccc1 | -1% | 10µM* | -2% | ? | ?
C=CCN=C1SC(C)C(=O)N1S(=O)(=O)c1ccccc1 (stereo not drawn) | 0% | 0% | -12% | 10% | 3.2µM*
CC1(C)N=C(N)N=C(N)N1c1cccc(OCc2cccc([N+](=O)[O-])c2)c1 | 2%[11.4 µM] | -3%[11.4 µM] | -1%[11 µM] | -3%[7.6 µM] | 11%[11.4 µM]
COCCNc1cc(C)nc2c3c(C)cc(C)nc3nn12 | 0% | 8% | 0% | 13µM* | 0%
Cc1ccc(S(=O)(=O)O[C@H]2C[C@@H](C(C)(C)C)CC[C@@H]2c2ccccc2)cc1 | 2%[11.4 µM] | -3%[11.4 µM] | 7%[11 µM] | ? | 0%[11.4 µM]
O=c1[nH][nH]c(=S)c(=O)[nH]1 | 1%[11.4 µM] | ? | -2%[11 µM] | 9%[7.6 µM] | ?
COc1ccc(-n2cnnc2SCC(=O)c2cc(C)n(Cc3cccs3)c2C)cc1 | 6% | 25µM* | -17% | 17% | ?
